# Assay outcomes deposited in PubChem by The Scripps Research Institute Molecular Screening Center.
# An excerpt weighted towards active compounds, which were near 1.7% of everything screened.
# LYPLA1 inh: counter-screen for PME1 inhibitors: inhibitors of human LYPLA1. inhibition, % at 5.9 µM. AID 2174. recombinant LYPLA1, FP-Rh probe fluorescence polarization. actives 0.16% (n = 320,000). O75608;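 active = inhibition above the mean of all tested compounds plus 3 SD, set per campaign, cut at about 14% in these data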;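 also: inhibitors block serine hydrolase probe labeling of LYPLA1 so polarization falls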
# Target sequence (O75608 whole entry, looked up): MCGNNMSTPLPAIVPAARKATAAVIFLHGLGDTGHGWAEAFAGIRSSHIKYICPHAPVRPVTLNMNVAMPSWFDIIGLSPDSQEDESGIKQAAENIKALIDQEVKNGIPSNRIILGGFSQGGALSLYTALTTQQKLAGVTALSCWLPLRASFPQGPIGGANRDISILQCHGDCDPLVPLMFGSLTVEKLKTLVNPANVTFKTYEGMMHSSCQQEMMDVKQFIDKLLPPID
# ZTA DNA inh: blocks Epstein-Barr virus ZTA, an EBNA-1 counter-screen; P03206; ZTA-DNA binding, fluorescence polarization; inhibition, % at 11 µM; actives 0.15% (n = 320,000); AID 2234; in the data active = inhibition above about 33%
# GSTO1 counter: blocks human GSTO1 in RBBP9 counter-screen; actives 1.1% (n = 300,000); recombinant GSTO1, activity-based probe fluorescence polarization; AID 1974; inhibition, % at 5.96 µM; P78417;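 active = inhibition above the campaign mean inhibition plus 3 SD, cut at about 35% in these data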
# Target sequence (P78417 whole entry, looked up): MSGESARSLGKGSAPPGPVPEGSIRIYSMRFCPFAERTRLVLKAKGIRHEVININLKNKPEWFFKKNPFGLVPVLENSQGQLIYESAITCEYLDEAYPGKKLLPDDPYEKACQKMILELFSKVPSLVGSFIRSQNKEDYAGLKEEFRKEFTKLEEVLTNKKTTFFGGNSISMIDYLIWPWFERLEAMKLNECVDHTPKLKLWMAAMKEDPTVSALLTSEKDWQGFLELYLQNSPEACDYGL
# PAD4 FP inh: blocks human protein arginine deiminase 4; Q9UM07; recombinant PAD4, RCA probe fluorescence polarization; inhibition, % at 6.36 µM; actives 0.41% (n = 330,000); AID 485272;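 active = percent inhibition above a cutoff equal to the mean of all tested compounds plus 3 SD, cut at about 15% in these data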
# LYPLA2 inh: blocks human lysophospholipase 2, a PME1 counter-screen. O95372. recombinant LYPLA2, FP-Rh probe fluorescence polarization. inhibition, % at 5.9 µM. actives 0.38% (n = 320,000);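 active = inhibition above the screen-wide mean plus 3 SD, limit set per campaign, cut at about 26% in these data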
# EBNA-1 inhibitor: blocks EBNA-1 binding to DNA | EBNA-1 DNA binding, fluorescence polarization | inhibition, % at 14.8 µM | actives 0.34% (n = 300,000) | AID 1950; in the data active = inhibition above about 28%
# A number is an active result; – = inactive; · = not tested or not shown; ! = a repeat was not active.
SMILES,LYPLA1 inh,ZTA DNA inh,GSTO1 counter,PAD4 FP inh,LYPLA2 inh,EBNA-1 inhibitor
Cc1ccc(NCC(=O)Nc2cccc(F)c2)cc1S(=O)(=O)N1CCCCCC1,–,–,–,–,–,–
COc1ccc(-n2cnnc2SCC(=O)NC2CCCCC2)cc1,·,·,·,–,·,·
CC(C)c1ccc(S(=O)(=O)/N=C2/C=C(Sc3ncn[nH]3)C(=O)c3ccccc32)cc1,–,–,85,38,36,–
C=CCN=c1scc(-c2ccccc2)n1/N=C/c1ccccn1,–,84,–,–,–,–
Cc1ccc(C)c(NC(=S)N=Nc2c(O)n(C)c3ccc(S(=O)(=O)N4CCOCC4)cc23)c1,–,–,–,–,–,–
CCc1nc(SCC(=O)Nc2nnc(CC)s2)c2c(C)c(C)sc2n1,–,–,35,–,–,–
[O-]/C(=C(\C(=S)Nc1cccc2ccccc12)[n+]1ccccc1)c1cccs1,–,–,37,–,–,–
COc1ccc2nc(N3CCC(O)CC3)c(C#N)cc2c1,–,–,36,–,–,–
COc1ccc(CCn2c(NN=C(C)C)nc3c2c(=O)[nH]c(=O)n3C)cc1,–,–,46,–,–,–
COc1cccc(COc2nc3c(c(=O)n(C)c(=O)n3C)n2C)c1,–,–,36,–,–,–
O=C(N/N=C/c1ccc(OCC(=O)N2CCOCC2)cc1)c1ccccc1Cl,–,–,–,–,–,–
COc1ccc(/C=C/CN2CCC(CO)(Cc3ccccc3Cl)CC2)cc1,–,–,–,–,–,–
Cc1ccc(Cl)cc1NC(=O)c1cc(S(=O)(=O)N2CCOCC2)cn1C,–,–,–,–,–,–
Cc1cccc(NC(=O)CCN2CCC(C)CC2)c1,–,–,–,–,–,–
CN1CCN(CCCNC(=O)C2CCN(c3nnc(-n4cccc4)s3)CC2)CC1,–,–,–,–,–,–
CCc1ccccc1NC(=O)NNS(=O)(=O)c1cc(C)ccc1C,–,–,–,–,–,–
Cc1cc(C)cc(N=Cc2ccc([N+](=O)[O-])s2)c1,–,–,36,–,–,–
O=C(Cc1cc(=O)[nH][nH]1)N/N=C/C=C/c1ccccc1,–,–,36!,–,–,–
CC(NC(=O)c1cc(-c2cccnc2)nc2ccc(Br)cc12)C1CCCO1 (stereo not drawn),–,151,–,–,–,160
Cc1nc(SCC(=O)O)c2oc3ccccc3c2n1,–,–,–,–,–,–
Cc1cccc(C)c1NC(=O)CN(C)CC(=O)c1c(N)n(Cc2ccccc2)c(=O)n(C)c1=O,–,–,·,–,–,·
CNC(=O)NC(=O)C(c1ccccc1)N(C)CC1COc2ccccc2O1 (stereo not drawn),–,–,–,–,–,–
CC(=O)c1sc(NC(=O)CSC(C)C(=O)Nc2cc(C)on2)nc1-c1ccccc1 (stereo not drawn),–,–,–,–,–,–
O=C(/C=C/c1ccc(Cl)cc1)N1CCN(c2ccc([N+](=O)[O-])c(N3CCOCC3)c2)CC1,–,–,–,–,–,–
O=C(CN1C(=O)c2ccccc2C1=O)Nc1ccc(Cl)cn1,–,–,–,–,–,–
SMILES,LYPLA1 inh,ZTA DNA inh,GSTO1 counter,PAD4 FP inh,LYPLA2 inh,EBNA-1 inhibitor
O=C(CCn1c(=S)[nH]c2ccccc2c1=O)NCCc1ccc(Cl)cc1,–,–,–,–,–,–
CCCNS(=O)(=O)c1ccc(CCC(=O)NCc2ccco2)cc1,–,–,–,–,–,–
O=C(O)c1ccc(C(=O)C(=O)c2ccccc2)cc1,–,–,–,–,–,–
S=C(Nc1ccc(Oc2ccccc2)cc1)N(CCCN1CCOCC1)Cc1ccccn1,–,–,–,–,–,–
N#CCCN(C(=O)CCl)c1cccc(Cl)c1,–,–,87,–,–,–
O=C(c1ccc2oc(Cc3ccc(Cl)cc3)nc2c1)N1CC[C@H](O)C1,–,–,–,–,–,–
Cc1ccc2c(c1)Oc1ccc(NC(=O)CCl)cc1C(=O)N2,–,–,92,–,–,–
Nc1ccc(O)c(C(=O)O)c1,–,–,76,16,–,–
COc1ccc(/C=C2\N=C(SC)N(c3ccccc3OC)C2=O)cc1,–,–,–,–,–,–
CCN1CCN(C(=O)/C=C/c2ccc([N+](=O)[O-])cc2)CC1,–,–,–,–,–,–
Cc1cc(C)c(C#N)c(SCc2c(F)cccc2[N+](=O)[O-])n1,–,–,–,–,34,–
COc1ccccc1N1CCN(/N=C/c2ccc(O)c(O)c2)CC1,–,–,51,–,–,–
CC(=O)c1ccc(C(=O)N2CCC(n3nccc3NC(=O)C3CC3)CC2)cc1,–,–,–,–,–,–
CCOc1ncccc1C(=O)N1CCN(c2cc(Cl)ccc2C)CC1,–,–,–,–,28,–
COc1cc(C2C(C#N)=C(N)Oc3n[nH]c(-c4cccs4)c32)cc(OC)c1O (stereo not drawn),–,–,35,–,–,–
Cc1ccccc1NC(=O)CN1C(=O)N/C(=C\c2ccc(N3CCOCC3)c(F)c2)C1=O,–,–,–,–,–,56
Cc1ccc(Nc2nc(-c3ccc(S(=O)(=O)N4CCOCC4)cc3)cs2)cc1Cl,–,–,–,–,–,31
CCOC(=O)C1(CC2CC2)CCN(C(=O)c2cc(OC)nc3ccccc23)CC1,–,34,–,–,–,29
Cc1ccc2oc(-c3cccc(NC(=O)/C=C/c4cccc([N+](=O)[O-])c4)c3C)nc2c1,–,–,–,–,–,28
Cc1nn(-c2ccccc2)c2c1C1(C(=O)N(C)c3ccccc31)C(C#N)=C(N)O2 (stereo not drawn),–,–,37,–,–,–
COc1ccc(-c2cc(C(=O)NCc3cccs3)no2)cc1,–,–,–,–,–,–
COC(=O)c1ccc2c(=O)[nH]c(COC(=O)CCC(=O)c3ccc(Cl)cc3)nc2c1,–,–,–,–,–,–
CCOc1ccccc1N1CC(C(=O)NC2CCCCCC2)CC1=O (stereo not drawn),·,·,·,–,·,·
CCN1CC=C2C(C#N)=C(N)C(C#N)(C#N)C(c3cc(Cl)ccc3Cl)C2C1 (stereo not drawn),–,–,–,22,–,–
CC1CCCC(NC(=O)Cn2cc(C(F)(F)F)cc(Cl)c2=O)C1C (stereo not drawn),–,–,·,–,–,·
C/C(=N\NS(=O)(=O)c1ccc(C(C)(C)C)cc1)c1ccccc1,–,–,–,–,–,–
CC(C)(C=O)C1=CC(=O)c2ccccc2C1=O,–,–,49,–,–,–
Cn1c(=O)c2c(nc(OCc3ccccc3)n2C)n(C)c1=O,–,–,–,–,–,–
